In PubChem BioAssay (NCI):
About 79,000 compounds went through this panel and 15% of them were active in at least one assay; those are over-represented in the sample as a whole. A number with no mark means an inactive call. Activity calls are given as the source filed them. Cut-off read from the data, not from the text of the source: active = growth inhibition above about 70%; inactive = the rest.

Experiments:
[1] = NCI Yeast Anticancer Drug Screen. Data for the rad50 strain (AID 155);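 note: 0% = growth of vehicle-only cultures of the same strain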; conditions: S. cerevisiae rad50 strain growth inhibition, hits give high values
Method in brief: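 Genetically altered yeast (DNA repair pathway); compound treatment; growth inhibition vs vehicle ctrl.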

[2] = NCI Yeast Anticancer Drug Screen. Data for the mec2-1 strain (AID 157); conditions: S. cerevisiae mec2-1 strain, hits give high values
Method in brief: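 Yeast mec2-1 mutant treated with compound. Readout: growth inhibition vs vehicle controls.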

[3] = NCI Yeast Anticancer Drug Screen. Data for the sgs1 mgt1 strain (AID 161);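 note: 0% = growth of cultures given vehicle only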; conditions: S. cerevisiae sgs1 mgt1 strain, hits give high values
Method in brief: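 Test agents were incubated with a DNA-repair-mutant yeast strain. Growth was then read and compared against vehicle-treated controls.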

[4] = NCI Yeast Anticancer Drug Screen. Data for the cln2 rad14 strain (AID 165);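 note: 0% = growth equal to vehicle treated cultures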; conditions: S. cerevisiae cln2 rad14 strain, hits give high values
Method in brief: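 cln2 rad14 yeast strain; compound exposure; growth inhibition read vs vehicle controls.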

[5] = NCI Yeast Anticancer Drug Screen. Data for the bub3 strain (AID 167); conditions: S. cerevisiae bub3 mutant strain, hits give high values
Method in brief: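 Yeast carrying a defined mutation is treated with each compound, and growth is compared with that of vehicle-exposed cells to give inhibition.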

[6] = NCI Yeast Anticancer Drug Screen. Data for the mlh1 rad18 strain (AID 175); conditions: S. cerevisiae mlh1 rad18 strain growth inhibition, hits give high values
Method in brief: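 Yeast w/ defined DNA-repair lesions; compound exposure; growth vs vehicle controls → % inhibition.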

[7] = at 5.0 µM (retest, dose inferred, filed as 0.5)
[8] = at 50.0 µM (retest, dose inferred, filed as 5.0)

SMILES | growth inhibition [1, 7] | growth inhibition [1, 8] | growth inhibition ([1]; at 50.0 µM) | growth inhibition [2, 7] | growth inhibition [2, 8] | growth inhibition ([2]; at 50.0 µM) | growth inhibition [3, 7] | growth inhibition [3, 8] | growth inhibition ([3]; at 50.0 µM) | growth inhibition [4, 7] | growth inhibition [4, 8] | growth inhibition ([4]; at 50.0 µM) | growth inhibition [5, 7] | growth inhibition [5, 8] | growth inhibition ([5]; at 50.0 µM) | growth inhibition [6, 7] | growth inhibition [6, 8] | growth inhibition ([6]; at 50.0 µM)
O=C(Oc1c(Cl)c(Cl)c(Cl)c(Cl)c1Cl)c1ccc(Cl)cc1 | 25% | 99% (active) | 99.6% (active) | 19% | 99% (active) | 99.7% (active) | 24% | 99% (active) | 99% (active) | 13% | 99% (active) | 99.7% (active) | 15% | 99% (active) | 99.7% (active) | 30% | 99% (active) | 99.2% (active)
C1CNC(CCNCCSCCNCCC2=NCCN2)=N1 | 10% | 90% (active) | 95.1% (active) | 1% | 75% (active) | 84.2% (active) | 5% | 87% (active) | 91.9% (active) | 5% | 72% (active) | 83.2% (active) | -2% | 89% (active) | 93.5% (active) | 1% | 91% (active) | 94.3% (active)
Cc1cccc(N2C(c3ccccc3)c3ccc(C)cc3NS2=O)c1 (stereo not given) | 2% | -1% | 98.7% (active) | 2% | -2% | 98.8% (active) | 1% | -2% | 99.1% (active) | 1% | 1% | 98.7% (active) | -2% | -1% | 99.2% (active) | -4% | -7% | 99.2% (active)
CC(C)(CN1CCCCC1)C(=O)CC(SCCS(=O)(=O)O)c1ccc(Cl)c(Cl)c1 (stereo not given) | 62% | 97% (active) | 95.8% (active) | 33% | 97% (active) | 94% (active) | 33% | 95% (active) | 97.4% (active) | 38% | 98% (active) | 88.2% (active) | 58% | 99% (active) | 98% (active) | 41% | 97% (active) | 97% (active)
CC(=O)OCc1ccc2c(c1)C(O)NC(=O)O2 (stereo not given) | 8% | 45% | 36% | 2% | 13% | 21.9% | 13% | 69% | 51.8% | -5% | 18% | 16.2% | 0% | -7% | -23.1% | 43% | 88% (active) | 55.6%
Cc1ccc2c(c1)-c1cc(C)ccc1C2(O)c1ccccc1 | 3% | 83% (active) | 99% (active) | 14% | 66% | 97.9% (active) | 6% | 89% (active) | 93.7% (active) | -7% | 79% (active) | 97.2% (active) | 3% | 95% (active) | 96.7% (active) | -6% | 95% (active) | 99.2% (active)
O=C1c2ccc(S(=O)(=O)O)cc2C(=O)c2ccc(S(=O)(=O)O)cc21 | 3% | 23% | 49.3% | -1% | 21% | 25.5% | 5% | 36% | 47.5% | 2% | 26% | -62.8% | 1% | 19% | 55.4% | 4% | 31% | 74% (active)
CC(C)(COC(=O)Nc1cccc(Cl)c1)[N+](=O)[O-] | 2% | 15% | 88.3% (active) | -3% | 6% | 5.6% | -1% | 3% | 53.3% | -41% | -3% | -33.5% | -1% | 3% | 65.7% | -1% | 6% | 82.6% (active)
CCC[CH2][Sn]1([CH2]CCC)[O]CC([CH2][Sn]([c]2ccccc2)([c]2ccccc2)[c]2ccccc2)[O]1 (stereo not given) | 100% (active) | 100% (active) | 90.3% (active) | 97% (active) | 97% (active) | 91.7% (active) | 99% (active) | 99% (active) | 90.8% (active) | 99% (active) | 99% (active) | 91.7% (active) | 97% (active) | 97% (active) | 91.3% (active) | 98% (active) | 98% (active) | 89% (active)
C#CCNC(C)(C)C | 1% | 4% | 98.5% (active) | -5% | 1% | 99.4% (active) | -2% | -3% | 86% (active) | -3% | 2% | 98.7% (active) | 3% | -2% | 99.7% (active) | -1% | 1% | 99.1% (active)
